# The entries come from a sample that favours hits as a whole.
# KDM5B inhibitor = KDM5B demethylase inhibition; KDM5B demethylase, FDH-coupled NADH fluorescence (FDH is formaldehyde dehydrogenase); Q9UGL1; 220,000 tested, 2.6% active; Potency, µM (series often up to 57.7 µM), actives largely listed as inhibitors; active means well fitted inhibition curve with a large enough effect; further: 0% is about no effect; nearly all actives have a fitted effect of over 70% in size
# Target sequence (Q9UGL1 whole entry, looked up): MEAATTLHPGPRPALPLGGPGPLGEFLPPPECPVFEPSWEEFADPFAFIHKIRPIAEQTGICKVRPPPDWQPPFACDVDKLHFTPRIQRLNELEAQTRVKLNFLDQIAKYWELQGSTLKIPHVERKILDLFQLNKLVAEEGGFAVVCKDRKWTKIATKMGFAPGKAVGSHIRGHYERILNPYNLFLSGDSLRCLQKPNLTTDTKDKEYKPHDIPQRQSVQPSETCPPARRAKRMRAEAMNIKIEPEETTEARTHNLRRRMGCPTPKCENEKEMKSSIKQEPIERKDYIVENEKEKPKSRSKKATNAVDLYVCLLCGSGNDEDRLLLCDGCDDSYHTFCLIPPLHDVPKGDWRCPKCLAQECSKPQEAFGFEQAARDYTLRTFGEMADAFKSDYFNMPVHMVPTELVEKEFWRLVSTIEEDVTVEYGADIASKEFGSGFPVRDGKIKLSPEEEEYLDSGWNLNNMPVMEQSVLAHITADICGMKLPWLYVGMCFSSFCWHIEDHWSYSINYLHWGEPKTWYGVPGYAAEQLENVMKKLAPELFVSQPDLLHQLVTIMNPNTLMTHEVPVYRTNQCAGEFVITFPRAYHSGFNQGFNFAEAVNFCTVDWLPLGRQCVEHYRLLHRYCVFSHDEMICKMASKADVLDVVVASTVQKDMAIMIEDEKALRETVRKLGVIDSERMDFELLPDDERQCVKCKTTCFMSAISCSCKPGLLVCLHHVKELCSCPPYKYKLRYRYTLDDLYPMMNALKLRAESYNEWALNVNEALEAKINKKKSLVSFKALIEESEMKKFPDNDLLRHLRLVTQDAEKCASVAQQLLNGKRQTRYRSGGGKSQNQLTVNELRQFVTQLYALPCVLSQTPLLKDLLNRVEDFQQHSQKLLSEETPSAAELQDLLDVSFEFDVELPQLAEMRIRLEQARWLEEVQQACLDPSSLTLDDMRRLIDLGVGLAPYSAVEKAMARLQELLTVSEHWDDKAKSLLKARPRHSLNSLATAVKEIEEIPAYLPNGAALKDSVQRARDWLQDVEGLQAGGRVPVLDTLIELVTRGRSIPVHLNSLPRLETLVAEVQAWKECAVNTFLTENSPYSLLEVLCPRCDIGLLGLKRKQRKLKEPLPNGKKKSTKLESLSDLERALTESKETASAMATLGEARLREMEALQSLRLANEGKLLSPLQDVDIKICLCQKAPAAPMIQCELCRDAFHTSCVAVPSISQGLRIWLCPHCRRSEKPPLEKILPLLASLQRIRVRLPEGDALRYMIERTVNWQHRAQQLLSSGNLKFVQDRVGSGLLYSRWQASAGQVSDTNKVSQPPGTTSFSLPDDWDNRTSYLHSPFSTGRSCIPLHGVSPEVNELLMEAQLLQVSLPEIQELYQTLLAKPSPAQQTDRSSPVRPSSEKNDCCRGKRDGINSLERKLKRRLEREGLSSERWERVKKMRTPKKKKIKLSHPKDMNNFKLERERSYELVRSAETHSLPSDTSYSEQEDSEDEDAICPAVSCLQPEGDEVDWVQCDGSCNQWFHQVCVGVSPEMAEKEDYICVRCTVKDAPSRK
#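 qHTS format, multiple compound concentrations. Buffer 50 mM HEPES pH 7.5/0.01% Tween-20; 200 nM KDM5BΔAP final; 10 min compound preincubation; substrate-mix levels 12.5 µM peptide, 25 µM α-KG, 0.25 mM NAD⁺; 30 min RT; ΔRFU.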
# * marks the source's active call; other numbers are inactive results; i = inactive. Potency means the concentration at half of the fitted maximal effect.
SMILES,KDM5B inhibitor
O=C(c1ccsc1)N1CCC2(CC1)CN(c1ccncn1)CC2CO (stereo not drawn),i
CCCNc1nc2ccccc2nc1C(=O)Nc1c(C)cccc1C,i
Cn1ncc(N2CCC(CNC(=O)c3cccc4ncccc34)C2)cc1=O (stereo not drawn),i
CC(C)(C)SCC(=O)Nc1ccc2c(c1)CCC2,i
Cc1ccc(NC(=O)c2ncoc2-c2ccc(C)o2)c(Cl)c1,i
Cn1ccc(C(=O)NCc2nnc3n2C(C(=O)NCC2CC2)CC3)n1 (stereo not drawn),100µM*
Cc1ccc(-c2nn(C)c(=O)c3c2CCCC3)cc1S(=O)(=O)N1CCCC1,i
CC(C)Oc1cccc2c1c(NC(=O)C1CCCO1)nn2Cc1ccccc1 (stereo not drawn),i
COc1ccccc1C(=O)Nc1ccccc1OCC1CCCO1 (stereo not drawn),i
CCc1nc2c(c(-c3ccc(Cl)cc3)n1)CN([S+](=O)([O-])c1cccc(C(F)(F)F)c1)CC2,i
C=CCNc1nc(C(=O)OCc2cccc(F)c2F)cs1,i
CCOC(=O)c1c(C)[nH]c(C(=O)OCc2ccc(C(=O)OC)cc2)c1C,i
CCc1cccc(NC(=O)C2CCN(C(=O)c3ncn4c3COC(c3ccccc3)C4)CC2)c1 (stereo not drawn),i
O=C(Nc1ccc(Cl)cc1)c1nc2c(o1)CCN(Cc1nccs1)CC2,i
CCOc1ccccc1NS(=O)(=O)c1cc(-c2c(C)nn3c2NC(=O)CCC3=O)ccc1OC,i
Cc1ccc(-c2ccc3nnc(CNC(=O)c4ccc(F)cc4)n3n2)cc1,25.1µM*
Cc1noc(CN2CCC(c3ccnn3CCO)CC2)n1,i
COc1ccc(OCCNC(=O)c2cc(C3CC3)nc3ccccc23)cc1,i
O=C1NC2(CCN(Cc3ccc(F)cc3)C2)Oc2ccccc21 (stereo not drawn),i
O=C(N[C@H]1C[C@@H]2C(=O)N[C@H]3CCN(C(=O)C4CCCC4)[C@@H]3C(=O)N2C1)c1ccc(F)c(Cl)c1,i
Cc1c[nH]cc1C(=O)OCC#Cc1ccccc1,i
Cn1ccnc1C(NC(=O)c1nn(C)c(=O)c2ccccc12)c1ccc(Cl)cc1 (stereo not drawn),i
COc1ccc(C(=O)c2cc3ccccc3o2)cc1OC,i
CC(C)NC(=O)N1Cc2ccccc2OC2(CCN(Cc3ccncc3)CC2)C1,i
CCOc1cc2c(cn1)NCCN(Cc1ccccc1O)C2,35.5µM*
SMILES,KDM5B inhibitor
Cc1ccc(C)c(NC(=O)COc2ncnc3ccccc23)c1,i
CCn1ccc(C(=O)N2CCC3(CC2)CC(N(Cc2ccccc2)C2CC2)CCO3)n1 (stereo not drawn),i
CCc1cc(CC)n(-c2nc3c(c(=O)n(Cc4ccccc4F)c(=O)n3C)n2CC)n1,i
CNC(=O)CN(C)C(=O)c1ccc(N2CCNCC2)c(NS(=O)(=O)c2ccc(C(C)C)cc2)c1,i
Cc1nc(CN2CC3(CCN(C)C3)c3cc(C(=O)NCc4cccs4)ccc32)cs1 (stereo not drawn),35.5µM*
O=C1NCc2ccccc2CC12CCN(Cc1ccc(Br)cn1)CC2,i
Cc1nc2c(sc3cccc(F)c32)c(=O)n1CC(=O)Nc1ccccc1C(F)(F)F,i
COCCN1CCC(OC(C)=O)C(C)C1C (stereo not drawn),i
Cc1ccnc(CC(C)N(C)C(=O)c2cc(-c3cnn(C)c3)nc3ccccc23)c1 (stereo not drawn),22.4µM*
O=C(Nc1ccc(F)c(F)c1F)C12CC3CC(CC(Cl)(C3)C1)C2,i
O=C(NCc1cccc(F)c1)N1CCc2nc3cc(-c4ccccc4)[nH]n3c(=O)c2C1,12.6µM*
CC(C)(C)NC(=O)C1CCN(S(=O)(=O)Cc2ccccc2)CC1,i
COc1cc(NC(=O)CCC2CCN(C(=O)c3ccccc3)CC2)cc(OC)c1,i
COc1ccc(CN2Cc3[nH]cnc3C[C@H]2c2nc(-c3ccccc3)no2)cc1,i
CSC(C)C(=O)Nc1ccc(C)c(I)c1 (stereo not drawn),i
CCc1ccc(-c2nc3ccccc3c(C(=O)O)c2C)cc1,i
Cc1nnn2c(C(=O)NCc3ccc(Cl)cc3)cccc12,35.5µM*
O=C(O)CN1CCOCC1,i
CCCn1c(C)cnc1CC1CCN(S(C)(=O)=O)CC1,i
CC1CC(O)C(C)N(C)C1 (stereo not drawn),i
Cc1cc(=O)n(CC(=O)Nc2ccc(C)c(F)c2)c(N(C)Cc2ccccc2)n1,i
COCC(=O)N1CCN(Cc2nc(C)no2)CC1,i
Cc1ccc2oc(C(=O)NC3CC(=O)N(C(C)C)C3)c(C)c2c1 (stereo not drawn),25.1µM*
CC(C)=CC(=O)Nc1ccc(Br)c(C)c1,i
CC(Sc1nc2ccc(F)cc2c(=O)[nH]1)C(=O)NC1CC1 (stereo not drawn),i
SMILES,KDM5B inhibitor
COCCN1C(=O)c2ccccc2C(C(=O)NCc2ccc(F)cc2)C12CCCCC2 (stereo not drawn),i
COc1cccc(-c2noc(NCCc3ccc(Cl)cc3)n2)c1OC,i
CCc1noc(-c2cccn3c(CNC(=O)Cc4ccccc4Cl)nnc23)n1,20µM*
COC(=O)CNC(=O)c1nc(-c2ccc([S+](C)(=O)[O-])cc2)c2cnccn12,25.1µM*
Cc1ccc(C(=O)COC(=O)c2ccc(N3CCCC3=O)cc2)cc1C,i
COC(=O)[C@@H]1Cc2c([nH]c3ccccc23)[C@H]2C[C@@H](N3CCOCC3)C[C@@H](c3ccc(F)cc3)N21,12.6µM*
O=C([C@@H]1C[C@H](Oc2cccnc2)CN1C(=O)c1ccsc1)N1CCOCC1,i
Cn1ccc2ccc(C(=O)Nc3ccc4c(c3)C(=O)N3CCC[C@H]3C(=O)N4)cc21,i
CCc1ccc2c(CN(C)Cc3nc4ccccc4c(=O)[nH]3)cc(=O)oc2c1,i
COc1ccccc1CCC(=O)N[C@@H]1CN(c2ccncn2)C[C@H]1CN(C)C,i
COc1cccc(-c2cc(C3CCN(C(=O)Nc4ccc(C)cc4C)CC3)[nH]n2)c1,i
O=C(C1CCN(c2nc3ccccc3o2)CC1)N1CCOCC1,i
COc1ccc(CN2CCc3nc(C(=O)NCc4ccncc4)oc3CC2)cc1,i
FC(F)(F)c1ccc(Cl)c(N/N=C/c2cccc(Cl)c2Cl)c1,i
COc1ccc(CN(C)C(=O)Cn2nnnc2CN2CCOCC2)c2cccnc12,22.4µM*
O=C(c1nc(-c2ccsc2)c2ccccn12)N1CCN(c2ncccn2)CC1,25.1µM*
C=CCOc1ccc(C(=O)NCCC2=CCCCC2)cc1,i
COc1ccc(-c2cn3cc(C(=O)N4CCCC4)nc3c(=O)n2CC2CC2)c(F)c1,i
COCCn1cnc2ccc(-c3ccccc3)nc2c1=O,35.5µM*
O=C(c1ccc(OC(F)F)cc1)N1CCCC(O)(CN2CCCC2)C1 (stereo not drawn),i
CCOC(=O)c1sc(NC(=O)CCSc2ccc(Cl)cc2)nc1C,i
Cc1ccc(C(=O)NCC(=O)N2CCCCCNC(=O)CC2c2ccccc2)cn1 (stereo not drawn),i
N#Cc1cc(Br)ccc1OCc1ccccc1Cl,i
O=C1NCc2ccccc2CC12CCN(Cc1c(F)cccc1Cl)CC2,i
CCc1nn(-c2ccc(OC)cc2)c(Oc2ccccc2F)c1CCC(=O)NCCOC,25.1µM*
